Bioassay records as filed in PubChem.
Sampled rows, rich in hits. Any-hit rate of the full collection: about 6.5%.
FMDV inh: High Throughput Screening for Foot and Mouth Disease Virus Antivirals; FMDV antiviral cell-based qHTS; Potency, µM (titrated, usually from 57.9 µM), without a hit: at the highest dose activity change, negative = inhibition, actives largely listed as inhibitors; 1.2% of 410,000 active; AID 1159524, 2015; calls by dose curve; tested in HEK293T cells; note: read-out not given here; potency is the fitted concentration of half-maximal effect; nearly all actives have a fitted effect of over 45% in size
VACV Venus inh: qHTS for Stage-Specific Inhibitors of Vaccinia Orthopoxvirus: Venus Reporter Primary qHTS; 0.46% of 330,000 active; Potency, µM (doses to about 36.5 µM), for inactives: at the highest dose activity change, negative = inhibition, most hits filed as inhibitors; Vaccinia virus Venus reporter expression, fluorescence; calls by dose curve; tested in A549 cells; note: potency is the fitted concentration of half-maximal effect; nearly all actives have a fitted effect of over 30% in size
MARV entry inh: qHTS for inhibitors of binding or entry into cells for Marburg Virus; AID 540276, 2011; Potency, µM (series often up to 37.8 µM), without a hit: top-dose activity change, negative = inhibition, hits mostly inhibitors; 1.8% of 300,000 active; Marburg virus pseudotyped entry inhibition, cell reporter; calls by dose curve; tested in HEK293 cells; note: potency is the fitted concentration of half-maximal effect
Lassa entry inh: qHTS for Inhibitors of binding or entry into cells for Lassa Virus; Potency, µM (highest dose often 37.9 µM), for the others: at the highest dose activity change, negative = inhibition, usual class: inhibitors; Lassa virus pseudotype entry inhibition, cell reporter; 1.2% of 300,000 active; calls by dose curve; tested in HEK293 cells; note: potency is the fitted concentration of half-maximal effect; nearly all actives have a fitted effect of over 50% in size
HCMV inh: qHTS Assay for inhibitors of the human cytomegalovirus (HCMV); activity change, negative = inhibition, % at 57.5 µM; HFF cells, HCMV-luciferase reporter, 72 h; hits give low values; 4.5% of 410,000 active; AID 1259415, 2018; in the data active = activity change below about -60%; inconclusive = no clear call, values can overlap the other calls; inactive = above about -39%
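Two compound doses tested in HFFs infected with HCMV-luciferase, MOI 1 PFU/cell, 72 h at 37C. Lysate luminescence read with OneGlo; data normalized against buffer-only and 10uM Salinomycin inhibitor controls.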
Vaccinia mCherry: qHTS for Stage-Specific Inhibitors of Vaccinia Orthopoxvirus: mCherry Reporter Primary qHTS. 0.63% of 310,000 active. Potency, µM (highest dose often 36.5 µM), without a hit: at the top dose activity change, negative = inhibition, usual class: inhibitors. Vaccinia virus mCherry reporter infection, fluorescence. AID 720579, 2013; calls by dose curve; tested in A549 cells; note: potency is the fitted concentration of half-maximal effect; nearly all actives have a fitted effect of over 35% in size
Numbers without * were called inactive; [ ] = another dose, or the depositor's remark. % is set by controls: 0 for no effect and ±100 for the full control effect.

What do the screens show for `Cc1ccc(C=C2C(Cl)=C(Cl)C(Cl)=C2Cl)cc1`?
FMDV inh: 18µM*; VACV Venus inh: 10%; MARV entry inh: 17%[46.1 µM]; Lassa entry inh: 13%; Vaccinia mCherry: 4%

Results for Cc1ccc2[nH]c3c(N4CCN(Cc5ccccc5)CC4)ncnc3c2c1 ?
FMDV inh: 11µM*; VACV Venus inh: inconclusive; MARV entry inh: inconclusive; Lassa entry inh: inconclusive; HCMV inh: -107*; Vaccinia mCherry: inconclusive

How did COc1cccc(/C=N/NC(=O)CSCC(=O)Nc2ccccc2)c1O do in these assays?
FMDV inh: 15%; MARV entry inh: 21µM*; Lassa entry inh: inconclusive; HCMV inh: -93*

Results for O=S(=O)(c1ccc(Cl)cc1)N1CCC(c2ccncc2)CC1 ?
FMDV inh: inconclusive; VACV Venus inh: -16%; Lassa entry inh: inconclusive; HCMV inh: 9; Vaccinia mCherry: inactive

What do the screens show for `Cc1nn(-c2ccccc2)c(C)c1/C=N/NC(=O)c1cc(C(C)(C)C)[nH]n1`?
FMDV inh: 0%; VACV Venus inh: inconclusive; MARV entry inh: 4.5µM*; Lassa entry inh: inconclusive; HCMV inh: 9

How did Cc1ccc(-c2cc(C(=O)N/N=C/c3c(C)nn(-c4ccccc4)c3C)n[nH]2)s1 do in these assays?
FMDV inh: inconclusive; MARV entry inh: inconclusive; Lassa entry inh: 8.2µM*; HCMV inh: -92*

What do the screens show for `CC(Oc1ccc(F)cc1)C(=O)Nc1ccc2ccccc2c1` (stereo not drawn)?
FMDV inh: 9%; MARV entry inh: 12µM*; Lassa entry inh: inconclusive; HCMV inh: -67*

Results for CCOC(=O)CSc1nc2c(sc3ccccc32)c(=O)n1CCc1ccccc1 ?
FMDV inh: 0%; VACV Venus inh: -8%; Lassa entry inh: inconclusive; HCMV inh: -20; Vaccinia mCherry: 2%

How did CCOC(=O)c1c(NC(=O)CC(C)C)sc(C(C)=O)c1C do in these assays?
FMDV inh: -3%; MARV entry inh: 7%; Lassa entry inh: 3%; HCMV inh: -14

How did Cc1ccc(Cn2c(C(CO)Nc3nc(-c4ccc(F)cc4)cs3)nc3ccccc32)cc1 (stereo not drawn) do in these assays?
FMDV inh: -1%; VACV Venus inh: inconclusive; HCMV inh: -60*; Vaccinia mCherry: -21%

How did Cc1cc(Br)cc2c(C(=O)NCC3CCCO3)cc(-c3cccs3)nc12 (stereo not drawn) do in these assays?
FMDV inh: 9%; VACV Venus inh: -15%; MARV entry inh: -8%; Lassa entry inh: -12%; HCMV inh: -10; Vaccinia mCherry: -15%

What do the screens show for `CCOC(=O)C1CCN(C2CCN(C(=O)c3oc4c(C)c(C)ccc4c3C)CC2)CC1`?
FMDV inh: 52%; HCMV inh: 78

Results for Cc1ccc(S(=O)(=O)N/N=C\c2ccc([N+](=O)[O-])o2)cc1C ?
FMDV inh: 2%; VACV Venus inh: -5%; MARV entry inh: 8%[46.1 µM]; Lassa entry inh: inconclusive; HCMV inh: 13; Vaccinia mCherry: -7%

What do the screens show for `Cc1ccc2nc(-c3ccccc3C)c(CN(CC3CCCO3)C(=O)c3cccs3)cc2c1` (stereo not drawn)?
FMDV inh: -5%; VACV Venus inh: -9%; Vaccinia mCherry: -3%

Results for C=CCSc1nc(N)c(C#N)c(-c2ccc(C)cc2)c1C#N ?
FMDV inh: -2%; VACV Venus inh: -29%; MARV entry inh: -10%[46.1 µM]; Lassa entry inh: -18%; HCMV inh: inconclusive

What do the screens show for `O=C(Nc1ccc(F)cc1)C(Sc1nc2ccccc2[nH]1)c1ccccc1` (stereo not drawn)?
FMDV inh: -16%; VACV Venus inh: inconclusive; MARV entry inh: inconclusive; Lassa entry inh: -29%; HCMV inh: -33; Vaccinia mCherry: inconclusive

How did CC(C)CN(C(=O)COC(=O)c1ccc2c(c1)NC(=O)CS2)C1CCS(=O)(=O)C1 (stereo not drawn) do in these assays?
FMDV inh: -5%; VACV Venus inh: -14%; MARV entry inh: -5%; Lassa entry inh: 1%; HCMV inh: -84*

What do the screens show for `CCOC(=O)c1ccccc1NC(=O)CSc1nccn1Cc1ccco1`?
FMDV inh: -4%; VACV Venus inh: -16%; Lassa entry inh: -12%[46.1 µM]; HCMV inh: inconclusive; Vaccinia mCherry: -3%

Results for CCCC(C(=O)Nc1c(C)cccc1C)N1C(=O)C(=O)c2ccccc21 (stereo not drawn) ?
HCMV inh: -23

How did O=C(Nc1ccncc1)Nc1cccc(C(F)(F)F)c1 do in these assays?
FMDV inh: -1%; HCMV inh: -80*

Results for O=C(Nc1ccc(Oc2cccnc2)cc1)C1CCN(Cc2cccc(Cl)c2)CC1 ?
FMDV inh: -12%; HCMV inh: -79*

What do the screens show for `COc1ccc2ncn(-c3ccccc3)c2c1`?
FMDV inh: 10%; MARV entry inh: -19%; Lassa entry inh: -6%; HCMV inh: inconclusive

What do the screens show for `Cc1ccc(C)n1C1C(=O)N(Cc2ccc(C(C)C)cc2)c2ccc(F)cc21` (stereo not drawn)?
HCMV inh: 27

Results for CCN=C1NC(c2ccc(F)cc2)C(C(=O)OC)=C(C)N1Cc1cccc(C(F)(F)F)c1 (stereo not drawn) ?
HCMV inh: 13

Results for COc1cc2c(cc1OC)C(COc1ccccc1OC)N(C(=O)c1ccccc1OC)CC2 (stereo not drawn) ?
FMDV inh: 0%; VACV Venus inh: 3%; Lassa entry inh: -3%[46.1 µM]; HCMV inh: -106*; Vaccinia mCherry: -2%

What do the screens show for `C=C(C)C(O)C=Cc1ccccc1OC` (stereo not drawn)?
MARV entry inh: 6%[14.2 µM]

Results for COc1cccc(/C=C/C(=O)NNC(=O)c2ccccc2)c1OC ?
FMDV inh: 25%; VACV Venus inh: 2%; MARV entry inh: inconclusive; Lassa entry inh: -14%[46.1 µM]; HCMV inh: 107; Vaccinia mCherry: -3%

What do the screens show for `O=C(/C=C/c1ccnc2ccccc12)c1cccs1`?
FMDV inh: -70%; VACV Venus inh: -20%; MARV entry inh: 3.2µM*; Lassa entry inh: inconclusive; HCMV inh: -38; Vaccinia mCherry: inactive

How did CCOc1ccc(C(=O)Nc2ccc(-c3nc4cc(CC)ccc4o3)cc2)cc1 do in these assays?
FMDV inh: -25%; VACV Venus inh: -27%; Lassa entry inh: -3%[46.1 µM]; HCMV inh: -74*; Vaccinia mCherry: inconclusive
